The text below walks through data of PubChem BioAssay.

The structures appear in SMILES notation. Values without a mark were called inactive. For some of these results: Potency and affinity values are given separately. The source made the active and inactive calls. Unless noted, the rule behind the calls is not given here.

In general, inhibition refers to the change of the read-out against control, counted positive when it falls.

Test [1] is described as follows: antimalarial activity against Dd2 strain (AID 2302;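 active = growth inhibition above 50% at the single 2 µM test dose, taken to imply half-maximal potency below 2 µM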;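 note: 0% = DMSO untreated growth and 100% = chloroquine plus artemisinin killed control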). Particulars: P. falciparum Dd2 in RBCs, LDH growth readout, 72 h; at 2 µM; active compounds read high.
Test [2] can be described thus: HepG2 cytotoxicity, primary screen, cytotoxicity control for P. falciparum antimalarial project, cell-based, ATP luminescence (AID 2303;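 active = inhibition above 50%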;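 note: 0% = DMSO wells and 100% = digitonin-killed cells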). Particulars: HepG2 viability, 24-48 h, at 10 µM, active compounds read high.
Test [3] deals with L-lactate dehydrogenase (Plasmodium falciparum (isolate CDC / Honduras)) (UniProt Q27743). As to the kind of experiment: PfLDH activity inhibition – cell lysate, 3D7 strain, counter-screen for P. falciparum growth inhibition project (AID 2304).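 Note: 0% = vehicle and 100% = reference inhibitor.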 Particulars: P. falciparum 3D7 crude extract, LDH APAD/NBT absorbance; at 2 µM; active compounds read high. Background: The purpose of a counterscreen is to sort out artefacts and off-target activity.

A short description of test [4]: inhibition of 3D7 malaria parasite growth – strain 3D7 (AID 2306).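 Note: 0% = DMSO wells and 100% = chloroquine plus artemisinin control wells.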 Particulars: P. falciparum 3D7 erythrocytic growth, LDH absorbance, 72 h; at 2 µM; active compounds read high.
For test [5], the target named is Calcium-dependent protein kinase 1 (Plasmodium falciparum (isolate 3D7)) (UniProt P62344). Description: PfCDPK1 kinase inhibitors, biochemical, TCAMS library (AID 1159585; cut-off not given, nearly all actives have IC50 up to about 0.98 µM;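 note: inhibitors leave more ATP so luminescence rises with inhibition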). Particulars: recombinant PfCDPK1, Kinase-Glo ATP depletion luminescence. A general note: In Kinase-Glo more light means more ATP remaining.
The target in test [6] is Plasmodium falciparum protein kinase 6 (PK6, PF3D7_1337100) (UniProt Q8IDW1). As to the kind of experiment: PfPK6 kinase inhibitors, biochemical, TCAMS library (AID 1159586). As to conditions: recombinant PfPK6, Kinase-Glo ATP depletion luminescence.
In test [7] the target is Protein kinase 7 (PK7), Plasmodium falciparum 3D7 (PF3D7_0213400) (UniProt Q7YTF7). Description: inhibition of Plasmodium PK7 catalytic activity – biochemical, TCAMS antimalarial set, Kinase-Glo luminescence (AID 1159587). As to conditions: recombinant PfPK7, Kinase-Glo ATP depletion luminescence.
In test [8] the target is Calcium-dependent protein kinase 4 (Plasmodium falciparum (isolate 3D7)) (UniProt Q8IBS5). Description: PfCDPK4 kinase inhibitors, biochemical, TCAMS library (AID 1159588; cut-off not given, nearly all actives have IC50 up to about 0.91 µM). Particulars: recombinant PfCDPK4, Kinase-Glo ATP depletion luminescence.
Sequence of Calcium-dependent protein kinase 4 (Plasmodium falciparum (isolate 3D7)) (Q8IBS5 whole entry, looked up): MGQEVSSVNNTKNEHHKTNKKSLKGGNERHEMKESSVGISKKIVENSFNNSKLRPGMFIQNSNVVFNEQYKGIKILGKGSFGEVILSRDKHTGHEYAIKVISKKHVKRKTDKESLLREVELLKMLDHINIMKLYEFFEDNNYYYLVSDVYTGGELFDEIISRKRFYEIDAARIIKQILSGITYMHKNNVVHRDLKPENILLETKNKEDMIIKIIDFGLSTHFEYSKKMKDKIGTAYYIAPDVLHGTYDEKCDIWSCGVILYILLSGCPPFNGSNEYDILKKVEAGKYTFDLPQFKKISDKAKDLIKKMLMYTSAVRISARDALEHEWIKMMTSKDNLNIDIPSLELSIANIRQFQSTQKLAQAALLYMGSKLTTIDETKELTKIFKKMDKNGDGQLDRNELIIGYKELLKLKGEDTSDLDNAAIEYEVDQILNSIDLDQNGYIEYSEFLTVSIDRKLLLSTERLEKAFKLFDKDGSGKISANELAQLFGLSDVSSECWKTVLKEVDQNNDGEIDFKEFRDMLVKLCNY

Sequence of L-lactate dehydrogenase (Plasmodium falciparum (isolate CDC / Honduras)) (Q27743 whole entry, looked up): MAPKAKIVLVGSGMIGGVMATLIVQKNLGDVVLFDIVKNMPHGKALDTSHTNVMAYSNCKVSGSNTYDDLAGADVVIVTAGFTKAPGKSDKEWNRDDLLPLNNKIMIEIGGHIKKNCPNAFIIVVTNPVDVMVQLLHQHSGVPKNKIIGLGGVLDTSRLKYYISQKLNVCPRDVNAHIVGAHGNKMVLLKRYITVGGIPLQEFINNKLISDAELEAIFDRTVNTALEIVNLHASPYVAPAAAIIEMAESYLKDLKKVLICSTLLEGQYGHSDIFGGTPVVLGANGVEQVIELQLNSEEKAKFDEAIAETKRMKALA
Sequence of Plasmodium falciparum protein kinase 6 (PK6, PF3D7_1337100) (Q8IDW1 1-305): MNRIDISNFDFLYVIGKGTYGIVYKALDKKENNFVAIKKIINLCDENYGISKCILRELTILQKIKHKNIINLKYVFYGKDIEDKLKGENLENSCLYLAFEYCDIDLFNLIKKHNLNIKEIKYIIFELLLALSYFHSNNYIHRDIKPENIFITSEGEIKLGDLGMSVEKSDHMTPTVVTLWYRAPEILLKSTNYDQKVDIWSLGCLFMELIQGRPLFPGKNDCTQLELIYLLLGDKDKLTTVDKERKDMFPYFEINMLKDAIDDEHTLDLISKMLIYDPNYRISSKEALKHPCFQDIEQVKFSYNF
Sequence of Calcium-dependent protein kinase 1 (Plasmodium falciparum (isolate 3D7)) (P62344 whole entry, looked up): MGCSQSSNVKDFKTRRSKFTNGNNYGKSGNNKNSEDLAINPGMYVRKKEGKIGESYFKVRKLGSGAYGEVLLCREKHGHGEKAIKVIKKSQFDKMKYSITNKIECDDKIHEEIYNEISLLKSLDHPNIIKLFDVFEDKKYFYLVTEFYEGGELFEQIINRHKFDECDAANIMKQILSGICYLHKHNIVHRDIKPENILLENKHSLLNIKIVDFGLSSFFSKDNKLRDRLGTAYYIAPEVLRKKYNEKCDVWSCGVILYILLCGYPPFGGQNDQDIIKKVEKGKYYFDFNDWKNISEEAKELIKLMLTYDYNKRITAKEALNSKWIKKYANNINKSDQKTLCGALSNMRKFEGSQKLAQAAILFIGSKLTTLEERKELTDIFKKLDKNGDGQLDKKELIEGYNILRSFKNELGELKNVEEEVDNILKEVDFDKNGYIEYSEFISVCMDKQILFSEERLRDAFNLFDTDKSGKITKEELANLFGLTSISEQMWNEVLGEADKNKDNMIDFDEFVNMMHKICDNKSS
Sequence of Protein kinase 7 (PK7), Plasmodium falciparum 3D7 (PF3D7_0213400) (Q7YTF7 1-343): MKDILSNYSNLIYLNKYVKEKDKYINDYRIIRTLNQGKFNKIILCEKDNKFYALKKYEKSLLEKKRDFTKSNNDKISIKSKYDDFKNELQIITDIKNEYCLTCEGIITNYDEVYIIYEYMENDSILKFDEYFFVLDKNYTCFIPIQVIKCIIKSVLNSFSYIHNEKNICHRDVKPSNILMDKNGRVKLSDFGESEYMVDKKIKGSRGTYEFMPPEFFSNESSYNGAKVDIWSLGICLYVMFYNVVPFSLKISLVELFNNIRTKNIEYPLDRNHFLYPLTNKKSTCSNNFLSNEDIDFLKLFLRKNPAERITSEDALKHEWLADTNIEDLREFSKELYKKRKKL

For the compound `O=C(Nc1cccc(CN2CCN(C(=O)c3ccccc3)CC2)c1)c1cccs1`, the growth inhibition in test [1] was 97% (active); in test [4], 95% (active). Moreover, the inhibition is 15% in test [2] and 1% in test [3]. Besides, the outcome in test [5], in test [6], in test [7] and in test [8] was inactive.

As to `CN1CCC(N2CCN(Cc3cccc(-c4ccc(-c5nc6ccccc6[nH]5)cc4)c3)CC2)CC1`, the values for the growth inhibition in test [1] and in test [4] were 99% (active) and 100% (active), respectively. The inhibition is 56% (active) in test [2] and -7% in test [3]. Also, the outcome in test [5], in test [6], in test [7] and in test [8] was inactive.

As to `Cc1ccccc1C1CCN(c2ccc(C(=O)NC3CC3)cn2)CC1`, the growth inhibition in test [1] and in test [4] was 95% (active) throughout. Besides, the inhibition in test [2] is 17%; in test [3], -2%. Also, the result in test [5], in test [6], in test [7] and in test [8] was inactive.

Consider `N#Cc1ccc(CN2CCC(Oc3ccc(NC(=O)c4ccco4)cc3Cl)CC2)cc1`, for which the growth inhibition in test [1] was 96% (active); in test [4], 95% (active). The values for the inhibition in test [2] and in test [3] were 7% and 6%, respectively. The outcome in test [5], in test [6], in test [7] and in test [8] was inactive.

For `CN1CCN(c2ccc(CNc3ccc4ncc(-c5ccc(OC(F)(F)F)cc5)n4n3)cc2)CC1`, the growth inhibition in test [1] is 87% (active); in test [4], 94% (active). Also, the inhibition in test [2] was 13%; in test [3], 0%. For the same compound, the result in test [5], in test [6], in test [7] and in test [8] was inactive.

For `COc1ccc(-c2nc(NC(=O)CS(=O)(=O)c3ccc(C)cc3)sc2C)cc1`, the figures for the growth inhibition in test [1] and in test [4] were 94% (active) and 101% (active), respectively. For the same compound, the inhibition in test [2] was 56% (active); in test [3] it was 2%. Also, the outcome in test [5], in test [6], in test [7] and in test [8] was inactive.

`Cc1ccc(NC(=O)c2ccc(CN3CCCN(Cc4cccc(C#N)c4)CC3)cc2)cc1F`: the growth inhibition is 19% in test [1] and 98% (active) in test [4]. Also, the inhibition in test [2] is 49%; in test [3], -3%. The outcome in test [5], in test [6], in test [7] and in test [8] was inactive.

Turning to `COc1ccc(CNCc2ccccc2)cc1-c1ccc(OC)c(S(=O)(=O)NCCN2CCCC2)c1`, the growth inhibition in test [1] is 55% (active); in test [4] it was 100% (active). The inhibition is 14% in test [2] and -5% in test [3]. The outcome in test [5], in test [6], in test [7] and in test [8] was inactive.

As for `Cc1ccc(N2C(N)=NC(N)=NC2(C)C)cc1`, the growth inhibition in test [1] is 20%; in test [4], 96% (active). Further, the inhibition in test [2] was 43%; in test [3] it was 0%. Besides, the outcome in test [5], in test [6], in test [7] and in test [8] was inactive.

As for `N#Cc1cc(C(=O)c2cc(Cl)ccc2O)cn(-c2cc(Cl)cc(Cl)c2)c1=O`, the growth inhibition in test [1] is 32%; in test [4], 93% (active). Besides, the inhibition in test [2] was 34%; in test [3], -8%. The outcome in test [5], in test [6], in test [7] and in test [8] was inactive.

On to `COc1ccc(NC(=O)[C@H](Cc2ccccc2)Nc2cc(C)nc(NCCc3ccccc3)n2)cc1`, for which the growth inhibition in test [1] was 83% (active); in test [4] it was 98% (active). Also, the inhibition in test [2] was 6%; in test [3], -1%. Besides, the outcome in test [5], in test [6], in test [7] and in test [8] was inactive.

Turning to `Nc1c2c(nc3ccc(C(=O)Nc4cc(I)c(O)c(I)c4)cc13)CCCC2`, the growth inhibition was 64% (active) in test [1] and 96% (active) in test [4]. The inhibition in test [2] is 14%; in test [3], 0%. The result in test [5], in test [6], in test [7] and in test [8] was inactive.

`COc1cc(C2NCC3(CCOCC3)c3cc4c(cc32)OCCO4)cc(OC)c1OC` (stereo not given): the results for the growth inhibition in test [1] and in test [4] were 2% and 95% (active), respectively. In addition, the inhibition in test [2] is 24%; in test [3], -5%. Moreover, the outcome in test [5], in test [6], in test [7] and in test [8] was inactive.

`O=C(Nc1ccccc1)N(Cc1cccc(-c2cccc(CNCCc3ccccc3)c2)c1)C1CCN(Cc2ccccc2)CC1`: the growth inhibition is 87% (active) in test [1] and 100% (active) in test [4]. The inhibition was 100% (active) in test [2] and 1% in test [3]. Further, the result in test [5], in test [6], in test [7] and in test [8] was inactive.

In the case of `COc1ccc(NC(=O)/C=C/c2ccccc2Cl)cc1OCCN1CCC(NC2CC2)CC1`, the growth inhibition in test [1] is 66% (active); in test [4] it was 101% (active). The inhibition in test [2] was 23%; in test [3], 3%. Besides, the result in test [5], in test [6], in test [7] and in test [8] was inactive.

For `O=C(c1ccc([N+](=O)[O-])o1)N1CCN(c2ccccc2)CC1`, the growth inhibition in test [1] was 72% (active); in test [4] it was 94% (active). Further, the inhibition in test [2] is 44%; in test [3], 0%. For the same compound, the result in test [5], in test [6], in test [7] and in test [8] was inactive.

Take `CCNc1cc(C(=O)N[C@@H](Cc2ccccc2)[C@H](O)CN[C@@H]2CCc3ccccc32)cc(N2CCCC2=O)c1`: the growth inhibition in test [1] is 93% (active); in test [4], 92% (active). Further, the inhibition in test [2] is -5%; in test [3] it was 6%. For the same compound, the outcome in test [5], in test [6], in test [7] and in test [8] was inactive.

Take `Cc1cc(F)ccc1[C@H]1C[C@H](N2CCOCC2)CCN1C(=O)N(C)[C@@H](C)c1cc(C(F)(F)F)cc(C(F)(F)F)c1`: the growth inhibition in test [1] was 99% (active); in test [4], 100% (active). For the same compound, the inhibition in test [2] is 4%; in test [3], 3%. For the same compound, the outcome in test [5], in test [6], in test [7] and in test [8] was inactive.

Consider `CN1CCN(CCCN(Cc2ccc(-c3cccc(CNCc4ccc5c(c4)OCO5)c3)cc2)C(=O)NCCc2ccccc2)CC1`, for which the growth inhibition in test [1] is 85% (active); in test [4], 98% (active). Further, the inhibition in test [2] was 36%; in test [3] it was 3%. Further, the result in test [5], in test [6], in test [7] and in test [8] was inactive.

Regarding `CN(CCCNc1ccc(C(=O)Nc2ccc(C(F)(F)F)cc2)cc1[N+](=O)[O-])Cc1ccccc1`, the growth inhibition was 48% in test [1] and 100% (active) in test [4]. For the same compound, the values for the inhibition in test [2] and in test [3] were 25% and -9%, respectively. For the same compound, the outcome in test [5], in test [6], in test [7] and in test [8] was inactive.
